Measured values as given in PubChem BioAssay AID504569 (NMMLSC, 2011).
Potency and affinity values are given separately.

target: ATP-dependent translocase ABCB1 (Homo sapiens) (UniProt P08183); assay: ABCB1 efflux inhibitor potency, dose response, Jurkat-DNR cells, JC-1, flow cytometry, set 2 (AID 504569); conditions: JC-1 efflux; series mostly up to 50 µM; inhibition: at the top concentration
Sequence (P08183 whole entry, looked up): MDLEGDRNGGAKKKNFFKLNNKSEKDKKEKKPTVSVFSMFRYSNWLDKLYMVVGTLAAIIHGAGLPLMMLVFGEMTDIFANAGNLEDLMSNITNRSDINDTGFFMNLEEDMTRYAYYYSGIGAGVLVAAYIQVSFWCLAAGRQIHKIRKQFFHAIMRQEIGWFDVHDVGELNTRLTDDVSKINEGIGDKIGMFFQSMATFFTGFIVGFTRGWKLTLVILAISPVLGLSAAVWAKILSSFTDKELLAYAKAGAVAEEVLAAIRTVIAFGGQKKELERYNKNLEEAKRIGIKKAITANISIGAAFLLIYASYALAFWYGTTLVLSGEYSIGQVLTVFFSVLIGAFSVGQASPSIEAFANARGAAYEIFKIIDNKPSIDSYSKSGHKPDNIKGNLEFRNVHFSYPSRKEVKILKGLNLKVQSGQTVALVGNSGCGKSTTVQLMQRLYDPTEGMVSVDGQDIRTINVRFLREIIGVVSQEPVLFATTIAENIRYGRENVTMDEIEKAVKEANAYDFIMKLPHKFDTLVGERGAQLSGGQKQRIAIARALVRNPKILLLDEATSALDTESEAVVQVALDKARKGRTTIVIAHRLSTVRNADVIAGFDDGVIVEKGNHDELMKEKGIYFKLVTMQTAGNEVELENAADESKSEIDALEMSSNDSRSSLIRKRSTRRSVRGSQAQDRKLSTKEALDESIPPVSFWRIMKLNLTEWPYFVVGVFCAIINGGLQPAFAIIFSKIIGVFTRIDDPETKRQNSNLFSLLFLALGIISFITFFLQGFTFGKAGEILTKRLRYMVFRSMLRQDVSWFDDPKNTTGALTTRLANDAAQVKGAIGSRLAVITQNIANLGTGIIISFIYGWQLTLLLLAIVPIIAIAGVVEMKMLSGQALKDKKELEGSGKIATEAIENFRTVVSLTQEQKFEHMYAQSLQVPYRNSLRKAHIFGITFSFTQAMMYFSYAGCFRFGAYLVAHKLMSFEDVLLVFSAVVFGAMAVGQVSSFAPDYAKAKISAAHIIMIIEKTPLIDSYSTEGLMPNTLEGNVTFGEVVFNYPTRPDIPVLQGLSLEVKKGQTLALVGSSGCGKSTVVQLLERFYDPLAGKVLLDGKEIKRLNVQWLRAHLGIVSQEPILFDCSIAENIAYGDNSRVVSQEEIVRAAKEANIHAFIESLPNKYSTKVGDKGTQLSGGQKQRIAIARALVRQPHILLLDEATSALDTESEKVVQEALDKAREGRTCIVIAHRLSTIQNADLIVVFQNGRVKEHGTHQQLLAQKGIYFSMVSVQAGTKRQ

inhibition, inactive:
O=S(=O)(c1ccccc1)N1CCN(c2cc(-c3ccccc3)nc3cc(-c4cccc(Cl)c4)nn23)CC1 5.5%, Cc1nc2cc(-c3cccs3)nn2c(N2CCN(C(=O)c3ccco3)CC2)c1C 11.9%, CC(=O)N1CCN(c2c(C)c(C)nc3cc(-c4ccc(Cl)cc4)nn23)CC1 27.8%
